The results in this text go back to PubChem BioAssay (EPA / NIEHS).

Assay [1] can be described thus: ATG_GRE_CIS: Attagene CIS-FACTORIAL HepG2 Assay for human Glucocorticoid Response Elements (GRE) (AID 2282947). The conditions noted are these: HepG2 GRE cis-reporter, Attagene multiplex mRNA; actives raise or lower the signal. In a few lines: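 Transiently transfected HepG2 cells carrying GRE cis-reporter units (endogenous TF activity) dosed 24 h; reporter mRNA quantified by RT-PCR, 6-FAM labelling, HpaI digestion and capillary electrophoresis. Bidirectional fit versus DMSO baseline.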

A short description of assay [2]: ATG_ISRE_CIS: Attagene CIS-FACTORIAL HepG2 Assay for human Interferon Regulatory Factor 1 (IRF1) binding to an Interferon-Stimulated Response Element (ISRE) (AID 2282948). Conditions: HepG2 ISRE cis-reporter (Attagene), mRNA transcription readout; actives raise or lower the signal. In a few lines:
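Transiently transfected HepG2 cells carrying cis-element reporter units, dosed 24 hours. Reporter mRNA quantified by RT-PCR, fluorescent primer extension, HpaI digestion and capillary electrophoresis. Bidirectional fitting relative to DMSO.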

Assay [3] can be described thus: ATG_M_32_CIS: Attagene CIS-FACTORIAL HepG2 Assay for M32 Transcription Factor (Internal Marker) (AID 2282949).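 Also: background control marker of the multiplexed CIS panel rather than a real target.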 Conditions: HepG2 Attagene cis-factorial M32 reporter, mRNA; actives raise or lower the signal. Summed up: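 HepG2 cells transiently transfected with multiplexed cis-regulated reporter units, dosed 24 h. Reporter mRNA quantified by RT-PCR, 6-FAM labelling, HpaI digestion and capillary electrophoresis; bidirectional fit vs DMSO.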

A short description of assay [4]: ATG_M_06_CIS: Attagene CIS-FACTORIAL HepG2 Assay for M06 Transcription Factor (Internal Marker) (AID 2282950). Conditions: HepG2 Attagene CIS-FACTORIAL M06 internal marker reporter; actives raise or lower the signal. In a few lines: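 One of many multiplexed endpoints: HepG2 reporter mRNA after 24 h dosing, detected by RT-PCR and capillary electrophoresis fluorescence; gain or loss of signal analysed against DMSO.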

In assay [5] the target is Hypoxia-inducible factor 1-alpha (Homo sapiens) (UniProt Q16665). Kind of assay: ATG_HIF1a_CIS: Attagene CIS-FACTORIAL HepG2 Assay for human Hypoxia Inducible Factor 1 (HIF1A) (AID 2282951). Conditions: HepG2 Attagene cis-factorial HIF1a reporter transcription; actives raise or lower the signal. Summed up: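 Measures endogenous transcription-factor activity through cis-regulated reporter mRNA in HepG2. Cells dosed 24 h; transcripts quantified by RT-PCR with 6-FAM-labelled products separated by capillary electrophoresis; DMSO serves as negative control.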
Sequence of Hypoxia-inducible factor 1-alpha (Homo sapiens) (Q16665 whole entry, looked up): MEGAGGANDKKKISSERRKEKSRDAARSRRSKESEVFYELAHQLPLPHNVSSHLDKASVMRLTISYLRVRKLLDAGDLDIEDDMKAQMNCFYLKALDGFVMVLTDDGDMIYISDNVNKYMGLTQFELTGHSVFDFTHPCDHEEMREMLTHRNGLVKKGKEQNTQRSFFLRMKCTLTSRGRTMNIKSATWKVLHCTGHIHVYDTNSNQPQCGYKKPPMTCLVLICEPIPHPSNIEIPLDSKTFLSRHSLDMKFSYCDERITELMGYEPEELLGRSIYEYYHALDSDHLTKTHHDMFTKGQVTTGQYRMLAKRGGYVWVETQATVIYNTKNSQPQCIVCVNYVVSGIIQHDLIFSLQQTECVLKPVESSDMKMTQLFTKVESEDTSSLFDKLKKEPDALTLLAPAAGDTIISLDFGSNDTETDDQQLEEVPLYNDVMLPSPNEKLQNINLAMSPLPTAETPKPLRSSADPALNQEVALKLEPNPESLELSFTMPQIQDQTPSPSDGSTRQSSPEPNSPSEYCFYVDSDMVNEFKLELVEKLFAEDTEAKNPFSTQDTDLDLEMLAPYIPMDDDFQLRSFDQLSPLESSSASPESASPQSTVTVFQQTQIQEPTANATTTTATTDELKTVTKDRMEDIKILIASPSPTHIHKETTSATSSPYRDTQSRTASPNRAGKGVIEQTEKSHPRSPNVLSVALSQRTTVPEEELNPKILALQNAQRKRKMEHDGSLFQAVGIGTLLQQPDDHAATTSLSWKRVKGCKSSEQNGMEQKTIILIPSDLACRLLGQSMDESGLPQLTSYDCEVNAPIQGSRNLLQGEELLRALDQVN

Assay [6] has as its target Hepatocyte nuclear factor 6 (Homo sapiens) (UniProt Q9UBC0). Kind of assay: ATG_HNF6_CIS: Attagene CIS-FACTORIAL HepG2 Assay for human Hepatocyte Nuclear Factor 6 (HNF6) (AID 2282952). The conditions noted are these: HepG2 Attagene cis-factorial HNF6 reporter transcription; actives raise or lower the signal. In a few lines: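 HepG2, transient MRTU transfection (cis promoters); 24 h chemical exposure; total RNA → oligo(dT) RT → PCR → 6-FAM labelling → HpaI cut → CE; bidirectional fit vs DMSO.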

Assay [7] deals with Heat shock factor protein 1 (Homo sapiens) (UniProt Q00613). Kind of assay: ATG_HSE_CIS: Attagene CIS-FACTORIAL HepG2 Assay for human Heat Shock Transcription Factor 1 (HSE) (AID 2282953). The conditions noted are these: HepG2 HSE cis-reporter, Attagene RNA transcription; actives raise or lower the signal. Summed up: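 Using HepG2 with transfected cis-driven reporter constructs, compound effects on endogenous factor activity are scored as reporter mRNA change at 24 h. Detection: RT-PCR, HpaI digestion, capillary electrophoresis; bidirectional fitting to DMSO.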
Sequence of Heat shock factor protein 1 (Homo sapiens) (Q00613 whole entry, looked up): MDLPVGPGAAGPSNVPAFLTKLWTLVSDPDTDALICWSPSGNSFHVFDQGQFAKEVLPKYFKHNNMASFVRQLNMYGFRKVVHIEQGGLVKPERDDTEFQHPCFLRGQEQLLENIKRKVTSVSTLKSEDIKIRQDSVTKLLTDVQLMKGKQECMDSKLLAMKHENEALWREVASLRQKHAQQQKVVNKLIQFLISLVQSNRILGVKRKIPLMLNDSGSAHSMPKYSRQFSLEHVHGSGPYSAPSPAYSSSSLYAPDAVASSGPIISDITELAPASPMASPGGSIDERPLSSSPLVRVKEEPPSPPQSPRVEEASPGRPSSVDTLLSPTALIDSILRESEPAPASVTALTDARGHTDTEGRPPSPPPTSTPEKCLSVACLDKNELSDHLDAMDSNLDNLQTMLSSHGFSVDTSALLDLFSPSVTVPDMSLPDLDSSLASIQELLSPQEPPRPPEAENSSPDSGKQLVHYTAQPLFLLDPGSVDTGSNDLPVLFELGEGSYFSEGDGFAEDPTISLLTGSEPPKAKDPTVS

The nature of assay [8]: ATG_MRE_CIS: Attagene CIS-FACTORIAL HepG2 Assay for human Metal Responsive Element (MRE) (AID 2282954). Conditions: HepG2 MRE cis-reporter transcription, Attagene multiplex; actives raise or lower the signal. In a few lines: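 HepG2 cells transiently transfected with cis-element-driven reporter units; mRNA measured 24 h after dosing. Reporter transcripts quantified by RT-PCR, FAM labelling, HpaI digestion and capillary electrophoresis; bidirectional fit versus DMSO.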

Assay [9] has as its target Paired box protein Pax-6 (Homo sapiens) (UniProt P26367). Kind of assay: ATG_Pax6_CIS: Attagene CIS-FACTORIAL HepG2 Assay for human Paired Box 6 (PAX6) (AID 2282956). The conditions noted are these: HepG2 CIS-FACTORIAL PAX6 reporter transcription, RNA readout; actives raise or lower the signal. In a few lines: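 HepG2 cells transiently transfected with cis-promoter-driven multiplexed reporter units sensing endogenous transcription factor activity; 24 h chemical exposure. Reporter mRNA quantified by RT-PCR, 6-FAM labelling, HpaI digestion and capillary electrophoresis; bidirectional fit versus DMSO baseline.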

Assay [10] can be described thus: ATG_PXRE_CIS: Attagene CIS-FACTORIAL HepG2 Assay for human Pregnane X Receptor Element (PXRE) (AID 2282957). The conditions noted are these: HepG2 Attagene CIS-FACTORIAL PXRE reporter, mRNA; actives raise or lower the signal. Summed up: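 Transfect HepG2 with MRTUs (cis promoter elements); dose chemical, incubate 24 h; isolate RNA, RT with oligo(dT), PCR, 6-FAM label, HpaI cut, CE. Gain/loss fit vs DMSO.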

A short description of assay [11]: ATG_PPRE_CIS: Attagene CIS-FACTORIAL HepG2 Assay for human Peroxisome Proliferator-activated Response Element (PPRE) (AID 2282958). The conditions noted are these: HepG2 PPRE cis-element reporter, Attagene transcription factor profiling; actives raise or lower the signal. In a few lines:
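Cells are first transfected transiently with the multiplexed reporter library, then dosed for 24 h. Total RNA is reverse-transcribed, amplified, fluorescently end-labeled and HpaI-cut before capillary electrophoresis; activity is fitted bidirectionally against DMSO controls.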

A short description of assay [12]: ATG_RORE_CIS: Attagene CIS-FACTORIAL HepG2 Assay for human RAR-related Orphan Receptor Element (RORE) (AID 2282959). Conditions: HepG2 Attagene cis-factorial RORE reporter, mRNA; actives raise or lower the signal. In a few lines:
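Cells were HepG2 carrying transfected cis-regulated reporter constructs, dosed for 24 hours. Total RNA was reverse-transcribed and reporter cDNA amplified, fluorescently labeled and sized by capillary electrophoresis. Activity was fitted bidirectionally relative to DMSO.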

Assay [13] in a line: ATG_Sox_CIS: Attagene CIS-FACTORIAL HepG2 Assay for human SRY-box transcription factor (SOX) (AID 2282960). Conditions: HepG2 Attagene cis-factorial SOX reporter, mRNA; actives raise or lower the signal. In a few lines:
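Transient MRTU transfection of HepG2; 24 h compound incubation; TriZol RNA, oligo(dT) RT, PCR, 6-FAM primer extension, HpaI cut, CE. Bidirectional fit, DMSO = baseline.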

The target in assay [14] is Transcription factor Sp1 (Homo sapiens) (UniProt P08047). Kind of assay: ATG_Sp1_CIS: Attagene CIS-FACTORIAL HepG2 Assay for human Specificity Protein 1 (Sp1) (AID 2282961). The conditions noted are these: HepG2 Sp1 cis-reporter transcription, actives raise or lower the signal. In a few lines: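 Endogenous Sp1 activity was gauged in human liver HepG2 cells bearing transfected reporter units under a cis-regulating promoter. After 24 h dosing, reporter mRNA was quantified by RT-PCR with capillary electrophoresis, and activity fitted bidirectionally versus DMSO.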
Sequence of Transcription factor Sp1 (Homo sapiens) (P08047 whole entry, looked up): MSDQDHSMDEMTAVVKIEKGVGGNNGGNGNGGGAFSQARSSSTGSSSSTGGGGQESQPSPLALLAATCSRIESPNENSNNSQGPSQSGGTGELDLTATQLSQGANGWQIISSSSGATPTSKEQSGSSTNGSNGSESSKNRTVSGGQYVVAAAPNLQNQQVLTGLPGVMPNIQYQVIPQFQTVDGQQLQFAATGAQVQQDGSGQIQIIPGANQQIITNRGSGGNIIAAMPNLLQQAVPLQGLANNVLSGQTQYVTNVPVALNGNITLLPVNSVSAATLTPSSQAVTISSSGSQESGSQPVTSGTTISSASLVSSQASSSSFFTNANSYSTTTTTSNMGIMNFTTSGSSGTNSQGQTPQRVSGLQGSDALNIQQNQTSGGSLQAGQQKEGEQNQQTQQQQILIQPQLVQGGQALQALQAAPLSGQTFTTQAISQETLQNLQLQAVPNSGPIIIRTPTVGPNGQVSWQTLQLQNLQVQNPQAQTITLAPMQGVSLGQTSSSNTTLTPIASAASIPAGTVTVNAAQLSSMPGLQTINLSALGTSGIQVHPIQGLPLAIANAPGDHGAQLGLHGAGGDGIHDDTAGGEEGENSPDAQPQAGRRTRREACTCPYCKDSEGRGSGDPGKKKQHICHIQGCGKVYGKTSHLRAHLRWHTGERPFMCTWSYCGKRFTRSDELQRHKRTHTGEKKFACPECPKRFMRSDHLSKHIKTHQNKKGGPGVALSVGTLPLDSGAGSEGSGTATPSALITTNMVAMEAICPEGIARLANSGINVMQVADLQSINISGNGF

The nature of assay [15]: ATG_SREBP_CIS: Attagene CIS-FACTORIAL HepG2 Assay for human Sterol Regulatory Element Binding (SREBP) (AID 2282962). Conditions: HepG2 Attagene cis-factorial SREBP reporter, mRNA; actives raise or lower the signal. In a few lines:
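HepG2 cells transiently transfected with multiplexed cis-promoter reporter units sensing endogenous transcription factors; reporter mRNA measured 24 h after dosing by RT-PCR, 6-FAM labeling, HpaI digestion and capillary electrophoresis. Bidirectional fit versus DMSO.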

Assay [16] concerns the target Signal transducer and activator of transcription 3 (Homo sapiens) (UniProt P40763). Kind of assay: ATG_STAT3_CIS: Attagene CIS-FACTORIAL HepG2 Assay for human Signal Transducer and Activator of Transcription 3 (STAT3) (AID 2282963). Conditions: HepG2, Attagene cis-factorial STAT3 reporter transcription; actives raise or lower the signal. In a few lines: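 HepG2 cells transiently transfected with multiple cis-element-driven reporter units report endogenous transcription factor activity. After 24 h compound exposure, reporter mRNA is measured by RT-PCR, 6-FAM labelling, HpaI digestion and capillary electrophoresis. Fitted bidirectionally versus DMSO.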

The nature of assay [17]: ATG_TA_CIS: Attagene CIS-FACTORIAL HepG2 Assay for human TA Basal Promoter (AID 2282964). The conditions noted are these: HepG2 Attagene CIS-factorial TA basal promoter reporter; actives raise or lower the signal. In a few lines:
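Transient MRTU transfection of HepG2 preceded 24 h compound exposure. Reporter mRNA levels were then read by RT-PCR with capillary electrophoresis, and this background-control endpoint was fitted bidirectionally to DMSO.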

A short description of assay [18]: ATG_TCF_b_cat_CIS: Attagene CIS-FACTORIAL HepG2 Assay for human T-Cell-Factor with beta-catenin (TCF/b-cat) (AID 2282965). Conditions: HepG2 TCF/beta-catenin cis-reporter transcription, actives raise or lower the signal. In a few lines: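 HepG2 cells transiently transfected with cis-promoter-driven multiplexed reporter units; reporter mRNA measured 24 h after dosing by RT-PCR, FAM labelling, HpaI digestion and capillary electrophoresis. Bidirectional fitting relative to DMSO baseline.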

A short description of assay [19]: ATG_TAL_CIS: Attagene CIS-FACTORIAL HepG2 Assay for human TAL Basal Promoter (AID 2282966).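 Also: background control endpoint measuring basal TAL promoter reporter mRNA not a specific factor.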 Conditions: HepG2 Attagene cis-factorial TAL promoter reporter; actives raise or lower the signal. Summed up:
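Fluorescence of labelled reporter cDNA fragments, resolved by capillary electrophoresis, gave the readout. Human HepG2 liver cells carried transiently transfected cis-element reporter units and were treated for 24 hours; activity was fitted bidirectionally against DMSO.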

Assay [20] is described as follows: ATG_PBREM_CIS: Attagene CIS-FACTORIAL HepG2 Assay for human Phenobarbital-responsive Enhancer Module (PBREM) (AID 2282955). Conditions: HepG2 PBREM cis-reporter, Attagene multiplexed transcription; actives raise or lower the signal. Summed up:
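Fluorescence of labelled reporter cDNA fragments, resolved by capillary electrophoresis, gives mRNA induction in transfected HepG2 cells treated for 24 h; DMSO serves as negative control and baseline.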

Some structures have more than one record in an assay (separate samples or runs), and their calls can disagree. Activity calls are given as the source filed them. The calls were made as follows: active = hit-call score of the fitted dose curve at least 0.9, where 1 is the maximum; inactive = score below 0.9.

Sequence of Paired box protein Pax-6 (Homo sapiens) (P26367 whole entry, looked up): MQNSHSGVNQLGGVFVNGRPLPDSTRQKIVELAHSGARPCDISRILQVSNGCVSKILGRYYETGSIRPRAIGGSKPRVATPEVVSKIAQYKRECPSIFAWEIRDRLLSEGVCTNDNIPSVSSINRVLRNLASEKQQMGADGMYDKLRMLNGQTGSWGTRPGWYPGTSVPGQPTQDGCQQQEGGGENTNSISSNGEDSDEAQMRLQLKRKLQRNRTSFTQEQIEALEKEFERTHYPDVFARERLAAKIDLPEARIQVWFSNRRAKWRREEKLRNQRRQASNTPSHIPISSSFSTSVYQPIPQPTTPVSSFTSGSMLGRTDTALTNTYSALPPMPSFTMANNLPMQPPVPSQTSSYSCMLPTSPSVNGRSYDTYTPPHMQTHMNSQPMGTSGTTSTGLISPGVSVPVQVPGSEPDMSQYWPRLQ
Sequence of Hepatocyte nuclear factor 6 (Homo sapiens) (Q9UBC0 whole entry, looked up): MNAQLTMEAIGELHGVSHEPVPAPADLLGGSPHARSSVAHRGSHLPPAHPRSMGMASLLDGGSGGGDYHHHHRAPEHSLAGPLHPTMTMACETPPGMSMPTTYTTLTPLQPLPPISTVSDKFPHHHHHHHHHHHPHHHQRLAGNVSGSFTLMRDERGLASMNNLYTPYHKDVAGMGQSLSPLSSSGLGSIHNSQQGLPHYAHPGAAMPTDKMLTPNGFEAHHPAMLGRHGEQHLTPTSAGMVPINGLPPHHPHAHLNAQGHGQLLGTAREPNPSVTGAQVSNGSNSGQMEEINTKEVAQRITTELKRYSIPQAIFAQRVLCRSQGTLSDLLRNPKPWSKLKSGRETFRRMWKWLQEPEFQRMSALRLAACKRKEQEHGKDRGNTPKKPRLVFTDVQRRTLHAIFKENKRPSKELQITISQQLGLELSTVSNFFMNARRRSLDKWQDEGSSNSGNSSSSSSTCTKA
Sequence of Signal transducer and activator of transcription 3 (Homo sapiens) (P40763 whole entry, looked up): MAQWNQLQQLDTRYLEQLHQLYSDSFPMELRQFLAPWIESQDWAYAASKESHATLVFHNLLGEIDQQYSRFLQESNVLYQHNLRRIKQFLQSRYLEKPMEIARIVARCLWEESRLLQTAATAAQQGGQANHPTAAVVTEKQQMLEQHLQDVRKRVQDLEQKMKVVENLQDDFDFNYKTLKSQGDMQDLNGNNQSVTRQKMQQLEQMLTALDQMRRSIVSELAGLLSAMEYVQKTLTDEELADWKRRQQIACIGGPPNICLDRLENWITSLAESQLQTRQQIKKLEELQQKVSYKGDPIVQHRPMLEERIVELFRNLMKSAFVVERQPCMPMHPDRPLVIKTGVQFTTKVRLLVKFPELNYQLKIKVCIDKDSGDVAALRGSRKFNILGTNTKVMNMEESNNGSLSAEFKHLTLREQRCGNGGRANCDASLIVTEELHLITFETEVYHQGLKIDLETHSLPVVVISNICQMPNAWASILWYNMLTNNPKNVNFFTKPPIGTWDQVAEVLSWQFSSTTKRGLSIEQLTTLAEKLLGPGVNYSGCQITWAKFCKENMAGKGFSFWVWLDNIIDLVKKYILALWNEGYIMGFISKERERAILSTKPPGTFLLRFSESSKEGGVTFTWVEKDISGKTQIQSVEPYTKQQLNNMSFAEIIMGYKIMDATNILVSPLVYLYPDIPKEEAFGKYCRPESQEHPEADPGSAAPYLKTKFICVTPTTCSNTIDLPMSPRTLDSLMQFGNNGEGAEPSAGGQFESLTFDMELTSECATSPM

As a reminder, the AC50 is the concentration at which the activity in the assay is half-maximal. With `CCN(CC)C(=O)c1cccc(C)c1`, the compound was called inactive in assay [1], in assay [2], in [3], in [4], in assay [5] and in [6]. Besides, the result in [7], in assay [8], in assay [9], in assay [10], in [11] and in [12] was inactive. The compound was classed as inactive in [13], in [14], in [15], in [16], in assay [17] and in assay [18]. The call in assay [19] was inactive. Besides, the AC50 in assay [10] was 40200 nM (active).
With `Cc1nn(C)c(Oc2ccccc2)c1C=NOCc1ccc(C(=O)OC(C)(C)C)cc1`, the call in [1], in assay [2], in assay [3], in assay [4], in assay [5] and in assay [6] was inactive. The outcome in assay [12], in assay [13], in assay [15], in assay [16], in assay [17] and in assay [18] was inactive. For the same compound, the call in assay [19] was inactive. For the same compound, the concentration at half-maximal activity (AC50) was 9450 nM (active) in [7]; 1880 nM (active) in [8]; 1880 nM (active) in assay [9]; 1150 nM (active) in assay [10]; 42.3 nM (active) in assay [11]; 21.2 nM (active) in assay [14].
Consider `Oc1ccc(C(c2ccc(O)cc2)C(Cl)(Cl)Cl)cc1`, for which the outcome in assay [1], in assay [2], in [3], in assay [4], in assay [5] and in [6] was inactive. For the same compound, the compound was called inactive in [7], in assay [8], in assay [9], in [12], in [13] and in assay [14]. Besides, the compound was called inactive in assay [15], in assay [16], in [17], in assay [18] and in [19]. Also, the AC50 in assay [10] is 498 nM (active).
For `CCCCOCCOCCOCc1cc2c(cc1CCC)OCO2`, the compound was classed as inactive in [2], in [3], in assay [4], in assay [5], in assay [6] and in assay [7]. The compound was called inactive in assay [8], in assay [9], in assay [11], in assay [12], in [13] and in assay [14]. The result in assay [16], in [17], in [18] and in [19] was inactive. Moreover, the AC50 is 8080 nM (active) in assay [20] and 2210 nM (active) in [10].
